According to PubChem BioAssay AID463173 (ICCB-Longwood Screening Facility, Harvard Medical School, 2010):
The campaign covered roughly 52,000 compounds. About 4,300 (8.3%) were called active. No stated cut-off is given here; in the data, active means survival mostly below about 52% (no sharp cut-off); inactive means mostly above about 56%. For the sample, actives were picked, then their nearest neighbours and some compounds at random.

system: DeltatarO mutant; experiment: growth inhibition of S. aureus wild type versus tarO mutant, primary screen, teichoic acid synthesis inhibitors, RN4220, OD600 (AID 463173); details: OD600, 18 h, hits give low values, screened at 18.75 µg/mL (by protocol)

SMILES	survival
Cc1ncc(CO)c2c1Oc1nc(-c3ccc(Cl)cc3)nc(SCC(=O)N3CCCCC3)c1C2	48% (active)
COc1cc(OC)c(NC(=O)N2CCSc3ccccc32)cc1Cl	74% (inactive)
O=S(=O)(c1ccc2ccccc2c1)n1nc(-c2ccco2)nc1NCc1ccc(F)cc1	106% (inactive)
CC(=O)c1cccc(NC(=O)CN2C(=O)c3ccccc3Sc3ncccc32)c1	95% (inactive)
Cc1ccccc1CN1C(=O)C2(c3ccccc31)N(c1ccccc1)C(=O)CS2(=O)=O (stereo not given)	124% (inactive)
CCN(C(=O)c1ccc2c(c1)N(Cc1cccc(Cl)c1)C(=O)c1ccccc1S2=O)c1ccccc1 (stereo not given)	32% (active)
O=C(Cn1c(=O)sc2ccccc21)OCc1ccccc1	83% (inactive)
CCOC(=O)CSc1nc2sc3c(c2c(=O)n1Cc1ccccc1)CC(C)CC3 (stereo not given)	64% (inactive)
CCOc1ccc(-c2nn(CC(=O)NC3CCCCC3)c3c2cnc2ccc(C)cc23)cc1	107% (inactive)
COc1ccc(NC(=O)Cc2csc(C)n2)cc1	47% (inactive)
Cc1ccc(NCc2ccccc2-c2nnc(-c3ccccc3Cl)o2)c(C)c1	83% (inactive)
Cc1ccc(-c2nnc(SCc3ccccc3C#N)o2)cc1	69% (inactive)
Nc1c(C(=O)NCc2ccc(Cl)cc2Cl)nnn1Cc1ccc(Br)cc1	45% (active)
COc1ccc(C2CC(=O)c3cc(-c4nc(-c5ccc(C)cc5)cs4)c(=O)[nH]c3C2)cc1 (stereo not given)	76% (inactive)
COc1ccccc1CNC(=O)NCc1noc2ccc(C)cc12	56% (inactive)
CN(C)c1ccc(CNC(=O)c2cc3cc(S(=O)(=O)N4CCCCC4)ccc3n2C)cc1	8% (active)
CCCCn1c(=O)nc2n(-c3ccc(F)cc3)c3ccccc3cc-2c1=O	41% (active)
CC(C)=NNC(=O)CNc1ccccc1Cl	79% (inactive)
CCc1ccc(CN(Cc2ccco2)C(=O)c2ccc(C)cc2)cc1	41% (active)
CS(=O)(=O)NCc1ccc2c(c1)OCO2	92% (inactive)
Cc1ccc(C)c(N2CCN(c3nc4ccccc4n4nnnc34)CC2)c1	92% (inactive)
CCOc1ccc2oc(=O)cc(CN3CCN(C(=O)c4ccc(Cl)cc4)CC3)c2c1	86% (inactive)
COc1ccc(OCC(=O)NC2CC(=O)N(c3cccc(OC)c3)C2)cc1 (stereo not given)	0% (active)
N#C/C(=C\c1ccc(-c2cccc(Cl)c2)o1)C(N)=O	99% (inactive)

SMILES	survival
Cc1ccc2nc(Cl)c3cc(C(=O)NC4CCC(C)CC4)sc3c2c1 (stereo not given)	57% (inactive)
O=S(=O)(NCCc1csc2nc(-c3ccc(Cl)cc3)nn12)c1cccs1	84% (inactive)
CC1CCN(S(=O)(=O)c2ccc3c(c2)CCN3)CC1	102% (inactive)
CCOC(=O)c1c(-c2ccccc2)oc2ccc(NS(=O)(=O)c3ccccc3)cc12	35% (active)
COc1ccc(-c2csc(=Nc3ccccc3)n2CCO)cc1F	58% (inactive)
Cc1ccc(CSc2nc3ccncc3n2Cc2nc(-c3ccccc3C)oc2C)cc1	-4% (active)
Cc1cc(Cl)ccc1OCC(=O)N1CCC(c2nc3ccccc3s2)CC1	21% (active)
Cc1ccc(OCCSc2nnc(-c3cccs3)o2)cc1Cl	45% (active)
Cc1cccc(NC(=O)Cn2nc(-c3ccc(Cl)cc3)c3ccccc3c2=O)c1	142% (inactive)
CCOCCn1ccc2c(OCC(=O)Nc3cc(C)cc(C)c3)cccc2c1=O	83% (inactive)
O=C(CSc1nc2ccccc2nc1Cc1ccc(Cl)cc1)Nc1ccc2c(c1)OCO2	71% (inactive)
COc1ccc(-c2cc(-c3ccccc3)nc3c2COc2ccc(F)cc2-3)cc1	73% (inactive)
CCN(C(=O)Cc1ccccc1OC)c1nnc(-c2ccncc2)s1	70% (inactive)
CN(C)S(=O)(=O)c1ccc2c(c1)nnn2CCNC(=O)Nc1ccc(Br)cc1	83% (inactive)
CCC(C(=O)Nc1ccc(C(=O)OC)cc1)n1nc(-c2ccc(C)c(C)c2)ccc1=O (stereo not given)	86% (inactive)
CCOc1ccc(C(=O)NCc2nc(-c3ccc(Cl)cc3)no2)cc1OCC	49% (inactive)
Cc1ccc2nc(SCC(=O)Nc3ccc(C#N)cc3)[nH]c2c1	64% (active)
CCN(CC)CCCNc1nc(C)nc2c1nnn2Cc1ccccc1	94% (inactive)
Cc1sc(NC(=O)C2c3ccccc3Oc3ccccc32)c(C(=O)OC(C)C)c1C	59% (inactive)
CCn1cc(C(=O)N2CCN(c3ccc(F)cc3)CC2)c(=O)c2cc(S(=O)(=O)N(C)C3CCCCC3)ccc21	73% (inactive)
COc1ccc(N2CCN(C(c3ccccc3)c3nnc(-c4ccccc4Cl)o3)CC2)cc1 (stereo not given)	49% (inactive)
CCOc1ccc(NC(=O)Cn2cc(C(=O)c3ccco3)c3ccccc32)cc1	63% (inactive)
CCc1ccc(-n2c(=O)c3ccccc3n(CC(=O)NCCc3ccc(OC)c(OC)c3)c2=O)cc1	91% (inactive)
COc1cc2ccccc2cc1C(=O)Nc1ccc2oc(-c3cccc(Cl)c3Cl)nc2c1	56% (inactive)

SMILES	survival
Cc1ccccc1CN1C(=O)C(O)(c2c[nH]c3ccccc23)c2cc(Cl)ccc21 (stereo not given)	-2% (active)
CCCN1CCN(C(=O)Cn2c(-c3cccs3)cc3ccccc32)CC1	95% (inactive)
Cc1ccccc1C(=O)NCc1nc(-c2ccc(Cl)cc2)no1	47% (active)
CCOc1ccc(C(=O)Nc2cccc(NC(=O)c3ccc(C(C)(C)C)cc3)c2)cc1Br	81% (inactive)
Cc1ccc(-c2nnc(Nc3cccc(O)c3)c3ccccc23)cc1S(=O)(=O)N1CCN(C)CC1	97% (inactive)
Cn1c(=O)c2c(nc(Oc3ccccc3)n2Cc2c(Cl)cccc2Cl)n(C)c1=O	84% (inactive)
CCOc1ccc(S(=O)(=O)N(CC(=O)Nc2ccc(OC)c(Cl)c2)c2ccccc2)cc1	75% (inactive)
c1ccc(Cc2nnc(SCc3nc(-c4cccs4)no3)n2-c2ccccc2)cc1	56% (inactive)
CCOc1ccc(CNC(=O)c2ccc3c(c2)nc2n3CCC(C)C2)cc1OC (stereo not given)	73% (inactive)
Cc1ccccc1Nc1sc(C(=O)c2ccc(F)cc2)c(N)c1C(=O)NCCc1ccccc1	81% (inactive)
Cc1ccc(-c2nc(NC(=O)CSc3cc(C)c4ccccc4n3)ns2)cc1	65% (inactive)
COc1cc(NC(=O)c2nc3ccccc3nc2N2CCCCC2)cc(OC)c1OC	87% (inactive)
CN(C)C(=O)Cn1nc(-c2ccccc2)c2ccccc2c1=O	92% (inactive)
CCOc1ccc(NC(=O)Cn2c(=O)c(CNc3ccc(CC)cc3)cc3cc4c(cc32)OCO4)cc1	47% (active)
CC1Cc2ccccc2N1S(=O)(=O)c1nnc(NC(=O)c2ccccc2)s1 (stereo not given)	12% (active)
CCCOc1ccc(N2CC(C(=O)Nc3cccc(Cl)c3Cl)CC2=O)cc1 (stereo not given)	145% (inactive)
O=C(CC(c1cccs1)N1Cc2ccccc2C1=O)Nc1ccccc1F (stereo not given)	78% (inactive)
CCN1CCN(c2cc(C)c3cc(NC(=O)/C=C/c4ccc(OCCC(C)C)cc4)ccc3n2)CC1	112% (inactive)
CCOC(=O)CNc1nnc(SCC(=O)OCC)[nH]c1=O	71% (inactive)
CC1CCCN(C(=O)CCS(=O)(=O)c2cc3c(cc2Cl)NC(=O)CO3)C1 (stereo not given)	84% (inactive)
CCn1c(=O)c2cc(C(=O)N(CCN(C)C)Cc3ccccc3)sc2c2ccccc21	77% (inactive)
CCOc1ccc(NC(=O)N(C(C)C)C2CCN(C(C)=O)CC2)cc1	76% (inactive)
COc1ccccc1CNc1ccc(-c2nc(-c3cccnc3)no2)cc1[N+](=O)[O-]	78% (inactive)
CCc1cccc(NC(=O)CCNS(=O)(=O)c2cccc3nonc23)c1	97% (inactive)

SMILES	survival
Cc1ccc(CNC(=O)CSc2n[nH]c(-c3ccc(F)cc3)n2)cc1	122% (inactive)
COc1ccc(C(=O)NNc2ncnc3c2cnn3-c2ccc(C)c(Cl)c2)cc1	69% (inactive)
O=C(/C=C/c1ccco1)Nc1ccc(Cl)c(-c2nc3cc(Cl)ccc3o2)c1	65% (inactive)
COCCn1c(C)cc(O)c(C(c2ccccc2)N2CCN(CCO)CC2)c1=O (stereo not given)	32% (active)
Cc1cccc(NS(=O)(=O)c2ccc3nc(-c4ccccc4)[nH]c3c2)c1C	109% (inactive)
CC(C)N1CC2=C(OC(N)=C(C#N)C2c2cccnc2)/C(=C/c2cccnc2)C1 (stereo not given)	85% (inactive)
COc1ccccc1CNC(=O)c1ccc2nc(CCc3ccccc3)oc2c1	83% (inactive)
O=C(CN1C(=O)COc2ccc(S(=O)(=O)N3CCOCC3)cc21)Nc1ccc(F)c(Cl)c1	106% (inactive)
Cc1cc(Nc2ccc(Cl)cc2C)nc(-n2nc(C)cc2C)n1	74% (inactive)
COC(=O)c1c(NC(=O)C2c3ccccc3Oc3ccccc32)sc2c1CCC(C(C)(C)C)C2 (stereo not given)	78% (inactive)
COc1ccc(OC)c(CNC(=O)c2ccccc2NC(=O)c2nsc3ccccc23)c1	92% (inactive)
Cc1cc2c(cc1S(=O)(=O)CCC(=O)N1CCC(C)CC1)OCC(=O)N2	102% (inactive)
O=C(NC1CCCCC1)NC1CCN(Cc2nnnn2Cc2ccc3c(c2)OCO3)CC1	88% (inactive)
CCOc1ccc(CCNC(=O)NCc2noc3ccc(C)cc23)cc1	74% (inactive)
CCCSc1ncc(Cl)c(C(=O)Nc2ccc(OC)cc2OC)n1	46% (active)
O=C(CNCc1ccco1)Nc1cccc(OC(F)(F)F)c1	99% (inactive)
CCc1ccc(NC(=O)CN2C(=O)CC(c3ccccc3)Sc3ccccc32)cc1 (stereo not given)	113% (inactive)
Cc1cccc2c1-c1sc(C(=O)N(C)c3cccc(C(F)(F)F)c3)cc1CO2	52% (inactive)
Cc1ccc(-n2c(=O)c3c(C)c(C(=O)N(C)C)sc3n(Cc3ccccc3C)c2=O)cc1C	98% (inactive)
Cc1ccccc1NC(=O)c1nc(S(C)(=O)=O)ncc1N(Cc1ccco1)Cc1sccc1C	43% (active)
CCc1ccc(NC(=O)NCCc2c(C)nn(C)c2C)cc1	72% (inactive)
CC(CNC(=O)CCCn1c(=O)c2cccn2c2ccc(F)cc21)c1ccccc1 (stereo not given)	35% (active)
Cc1cccc(NC(=O)CSc2nc3c([nH]c4ccccc43)c(=O)n2-c2ccc(F)cc2)c1C	49% (inactive)
